High-throughput results as filed in PubChem BioAssay.
This is a sample that favours compounds with a hit; in the whole collection about 3.4% have one here.
OTUD3 block: inhibitors of human OTUD3 deubiquitinase; Q5T2D3; purified OTUD3, Ub-rhodamine fluorescence, 2 h; inhibition, % at 25 µM; 47,000 compounds, 0.7% hits
USP28 block: human USP28 deubiquitinase inhibition; purified USP28, Ub-rhodamine cleavage fluorescence, 30 min; inhibition, % at 25 µM; 47,000 compounds, 3% hits; AID 1645857
The depositor's hits bear a star; nt = no result given. No stated cut-off is given here; in the data, active means inhibition above about 30%; inactive means the rest.

SMILES	OTUD3 block	USP28 block
O=C(NC1CCN(Cc2ccccc2)CC1)c1[nH]nc2c1CCc1ccccc1-2	-24.9	62.1*
CCS(=O)(=O)c1ccccc1C(=O)Nc1ccc2sc(C)nc2c1	7.0	54.7*
O=C(CSc1n[nH]c(-c2ccccc2Cl)n1)Nc1ccc2c(c1)OCCO2	5.1	38.1*
Cn1c(CCNC(=O)c2[nH]nc3c2CCc2ccccc2-3)nc2ccccc21	-7.2	52.2*
Clc1ccc2c(NCc3cccs3)ncnc2c1	17.1	33.8*
Cc1ccc(-c2nc(CNC(=O)C3CC3c3ccccc3)no2)cc1 (stereo unspecified)	-49.2	-42.6
COc1ccc(C)cc1NC(=O)C(Sc1nnc(C2CC2)n1Cc1ccccc1)c1ccccc1 (stereo unspecified)	13.7	30.1*
CCn1c(CNC(=O)c2ccco2)nnc1SCC(=O)Nc1cccc(C)c1	-2.6	-0.7
O=C(c1ccc(C(F)(F)F)nc1)N1CCc2nc3cccnc3cc2C1	-72.5	-76.3
COc1cccc(Cn2c(=O)c3cccnc3n(-c3ccccc3)c2=O)c1	-36.0	-37.2
c1ccc(-c2nc3sc4c(NCc5ccccn5)ncnc4c3c3c2CCC3)cc1	-0.5	-5.6
O=C(Nc1ccc(C(=O)N2CCCC2)cc1)c1cc(Cl)ccc1-n1cnnn1	10.1	3.2
Cc1cccc(-c2nc(NC(=O)COc3ccc(F)cc3)no2)c1	20.5	60.5*
COc1ccc(C2NC3=NCN(C(C)C)CN3c3nc4ccccc4n32)cc1 (stereo unspecified)	19.8	12.0
Cc1csc(-c2cc(S(=O)(=O)Nc3ccc(F)cc3)c(C)n2C)n1	-2.3	7.0
O=C(Nc1cccc(S(=O)(=O)N2CCCC2)c1)c1ccc(N2CCOCC2)c([N+](=O)[O-])c1	11.8	40.7*
O=C(CSc1nnc(-c2ccccc2)o1)Nc1ccc2c(c1)OCCCO2	-5.8	-2.8
Cc1ccc(C)c(NC(=O)CC2C(=O)N(CC3CCCO3)c3nc4ccccc4n32)c1 (stereo unspecified)	-14.1	-11.2
CCCCCCCC(=O)c1c(O)cc(O)cc1CC(=O)O	-2.3	7.8
CC1CSc2ccc(S(=O)(=O)Nc3ccccc3Cl)cc2NC1=O (stereo unspecified)	-11.4	-0.4
Cc1cc(C(=O)CSc2nnnn2-c2ccc(Cl)cc2)c(C)n1CC1COc2ccccc2O1 (stereo unspecified)	-19.9	-20.9
COc1ccccc1CNC(=O)c1c(O)c2cnn(-c3cccc(C)c3)c2[nH]c1=O	3.4	76.0*
O=C1c2c(O)ccc(O)c2C2(Oc3cccc4cccc(c34)O2)C2OC12 (stereo unspecified)	68.4*	71.6*
COc1ccc(-c2noc(CC(=O)N(C)c3ccccc3C)n2)cc1	-3.5	nt
COc1ccc(Cl)cc1NC(=O)Cn1c(=O)n(CCCC(=O)NCc2ccc(C)cc2)c(=O)c2sccc21	6.6	-1.6
SMILES	OTUD3 block	USP28 block
COc1cccc(/C=C/C(=O)NCc2nnc3c(C(F)(F)F)cc(Cl)cn23)c1	-8.1	-5.8
Cc1ccccc1Nc1nc(N)nc(CN2CCCCC2)n1	-28.4	-29.4
COc1cc(O)c2c(c1C)C(C)(C(C)=O)OC2=O (stereo unspecified)	5.0	-3.2
O=C(NCc1ccc(F)cc1)C1CCN(S(=O)(=O)c2ccccc2)CC1	0.0	-0.7
COc1ccc2c(c1)CCc1c-2n[nH]c1C(=O)N1CCC(C(N)=O)CC1	7.4	8.5
COc1cccc2cc(C(=O)Nc3ccc4c(c3)OCCO4)oc12	2.4	51.4*
CCC(C)c1ccc(O[C@@H]2O[C@@H]3COC(c4ccccc4)O[C@H]3[C@H](O)[C@H]2NC(C)=O)cc1 (stereo partly specified)	11.4	34.0*
Cc1ccc(NC(=O)CC(C)S(=O)(=O)c2ccc3c(c2)NC(=O)CO3)cc1N(C)C (stereo unspecified)	-18.9	0.4
O=C(CCCn1c(=O)c2sccc2n(CC(=O)NCCC2=CCCCC2)c1=O)NCc1ccc2c(c1)OCO2	28.5	32.2*
O=C(CSc1n[nH]c2nc3ccccc3n12)Nc1ccc2c(c1)OCCO2	12.6	30.7*
CO[C@H]1CC[C@H](O)c2c1oc1c3c4c(c(O)c1c2=O)-c1c(cc2c(Cl)c(C)n(N)c(=O)c2c1O)C[C@@H]4OCO3	43.5*	59.0*
O=C(Nc1ccc(-n2cccc2)cc1)c1ccc(Cl)cc1Cl	12.0	18.6
COc1ccc([N+](=O)[O-])cc1NC(=O)COC(=O)c1ccc2[nH]c3c(c2c1)CCCC3	61.8*	63.2*
COc1ccc(N2C(=O)[C@@H]3Cc4c([nH]c5ccccc45)C(C)(C)N3C2=O)c(OC)c1	-11.7	-20.9
O=C(COc1ccc(F)cc1Br)N1CCSc2ccccc21	11.7	6.0
CC1=C(c2ccc(C)c(C)c2)S(=O)(=O)NC1=NCC(=O)NCCc1ccc(C)cc1	8.7	31.8*
CNC(=O)C1CN(C(=O)c2ccc(OC)cc2)CC12CCCC2 (stereo unspecified)	54.7*	-2.2
Cc1ccccc1NC(=O)Cn1cccc(S(=O)(=O)N2CCC(C)CC2)c1=O	2.2	nt
Cc1sc2ncnc(OCC(=O)c3cc(F)ccc3F)c2c1C	-8.8	-4.8
COc1cccc(CN2CC(=O)N3CCc4c([nH]c5ccccc45)[C@@]3(C)C2=O)c1	12.5	18.3
CC1CCN(Cc2nc(Cn3ccn4nc(-c5ccccc5)cc4c3=O)no2)CC1	-8.3	-0.2
O=C(Nc1cccc(N2CCCS2(=O)=O)c1)c1cccc(C(F)(F)F)c1	-7.8	-4.8
CN1CCN(C(=O)c2ccc(-c3ccc(NCc4ccccc4)nn3)cc2)CC1	-6.2	0.1
COc1ccccc1NC(=O)C1=CCN(Cc2ccc(F)cc2)CC1	-11.3	-15.4
Cc1ccc(CNS(=O)(=O)c2cc(-c3noc(C)n3)ccc2C)cc1	2.6	6.8
SMILES	OTUD3 block	USP28 block
CN1CC2CN(Cc3ccc(F)cc3)CCN2Cc2ccccc21 (stereo unspecified)	-197.0	-204.2
O=C(COc1ccccc1F)N1CCSc2ccc(Cl)cc21	25.7	41.4*
O=C(CN(c1ccccc1)S(=O)(=O)c1ccccc1)Oc1cc(Cl)ccc1Cl	10.4	6.2
COc1cccc(NC(=O)C2CCC(CNS(=O)(=O)c3ccc4c(c3)C(C)(C)C(=O)N4C)CC2)c1 (stereo unspecified)	-7.4	75.8*
CC1CCN(C(=O)c2[nH]nc3c2CCc2ccccc2-3)CC1	0.1	0.7
Cc1ccc(C)c(NC(=O)C(Sc2nnc(C)n2Cc2ccccc2)c2ccccc2)c1 (stereo unspecified)	14.4	16.0
O=C(COc1nc2ccccc2nc1N1CCOCC1)Nc1cccc(S(=O)(=O)N2CCCCC2)c1	47.5*	-6.8
Cc1ccccc1NC(=O)c1nc(-c2cn(Cc3ccc(F)cc3)nn2)no1	13.9	12.0
CCC1OC(O)(C(C)C(O)C(C)C2OC(=O)/C(C)=C/C(C)=CC(C)C(O)C(C)C/C(C)=C/C=C/C2OC)CC(OC(=O)/C=C/C(=O)NC2=C(O)CCC2=O)C1C (stereo unspecified)	32.0*	33.8*
CCn1cc2nc(SCC(=O)NC3CCCC3)n(Cc3ccc(C)cc3)c(=O)c2n1	15.8	11.9
CCN(Cc1ccccc1)c1nc2ccccc2nc1NS(=O)(=O)c1cc([N+](=O)[O-])ccc1C	15.6	19.6
Cc1ccc(CNC(=O)CCCCCn2c(=O)c3sccc3n(CC(=O)c3ccc(Cl)cc3)c2=O)cc1	10.0	2.6
CCc1cccc(NC(=O)Cc2nnc(-c3cnccn3)o2)c1	11.7	6.9
CS(=O)(=O)c1ccc(N2CCN(C(=O)/C=C/c3ccccc3)CC2)cc1	-7.4	-7.4
CN1C(=O)COc2ccccc2CCCC[C@H]2NCCC[C@H]21	-5.8	-8.7
Cc1cnc(C(=O)N2CC[C@H]3NC(=O)c4ccccc4OCC/C=C/C[C@H]3C2)cn1	8.6	5.9
CN(Cc1ccccc1)S(=O)(=O)c1ccc(C(=O)Nc2ccc3c(c2)OCO3)cc1	3.7	6.4
